Inconclusive results are not listed. Unmarked numbers belong to inactive results. Active and inactive are the calls of the source. Calls follow the shape of the dose curve; as a rule, active = well fitted inhibition curve with a large enough effect; inconclusive = small, poorly fitted or top-dose-only effect; inactive = flat fitted curve, though single readings scatter.
tested on: CP203; assay: qHTS profiling for inhibitors of Plasmodium falciparum proliferation (AID 504749); also: nearly all actives have a fitted effect of over 60% in size;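 as to activity, negative = inhibition: 0% = DMSO vehicle and full inhibition = artemisinin control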; conditions: P. falciparum in erythrocytes, SYBR Green DNA, 72 h; series mostly up to 28.7 µM; activity, negative = inhibition: at the top concentration
Text: NIH National Institute of Allergy and Infectious Diseases [NIAID] NIH Chemical Genomics Center [NCGC] MLPCN Grant: None Assay Provider: Xinzhuan Su, NIAID NCGC Assay Overview: Plasmodium falciparum is a virulent malarial parasite that kills 1-2 million people worldwide each year. Transmitted by mosquitoes, the sporozoite form of the parasite enters the blood stream to infect hepatocytes, where they become merozoites that infect red blood cells (erythrocytes). Within erythrocytes, merozoites begin a […] cycle of growth and division, after which the parasite is released to infect new red blood cells. Gametocytes, which form within erythrocytes as well, circulate in the bloodstream and are ingested by the mosquito, thereby completing the life cycle. To profile malarial isolates for differential chemical responses and to identify inhibitors of malarial growth, an assay that measures P. falciparum growth and replication within erythrocytes was employed. This assay uses a DNA binding fluorescent dye (SYBR Green) to detect parasite DNA following cell lysis. Because mature erythrocytes lack DNA, only Plasmodium-derived DNA is detected.
NCGC Assay Protocol Summary: The SYBR Green viability assay was adapted from a method described previously (Plouffe et al., 2008). For screening 3 ul culture medium was dispensed into 1536 well black clear bottom plates (Aurora Biotechnologies) using a Multidrop Combi (Thermo Fisher Scientific Inc.), 23 nL compounds in DMSO were added by a pin tool (Kalypsys), and 5 ul of erythrocytes infected with P. falciparum (0.3% parasitemia, 2.5% hematocrit final concentration) were added. The plates were incubated at 37 C in a humidified incubator in 5% CO2 for 72 h, and 2 ul lysis buffer (20 mM Tris HCl, 10 mM EDTA, 0.16% saponin, 1.6% triton X, 10X SYBR Green I supplied as 10,000X […] by Invitrogen) was added to each well. The plates were mixed for 25 sec with gentle shaking and incubated overnight at room temperature in the dark. The following morning, fluorescence intensity at 485(14) nm excitation and 535(25) nm emission wavelengths was measured on an EnVision (Perkin Elmer) plate reader. Plate reads were normalized relative to the control inhibitor (0.29 uM artemisinin) and vehicle (DMSO) wells present on each plate and then corrected by an algorithm using vehicle-only control plates at the beginning and end of the compound plate stack.
Potency is read from the fitted curve at half-maximal effect.

Compared with C[C@H]1CC[C@@H]2[C@@H](C)[C@H]3[C@H](C[C@H]4[C@@H]5CC=C6CC(O[C@@H]7O[C@H](CO)[C@H](O)[C@H](O[C@@H]8O[C@H](CO)[C@@H](O)[C@H](O)[C@H]8O)[C@H]7O[C@H]7O[C@@H](C)[C@H](O)[C@@H](O)[C@H]7O)CC[C@]6(C)[C@H]5CC[C@]34C)N2C1 (stereo not given in full), CCCCCCCCCC(=O)O[C@H]1CC[C@H]2[C@@H]3CCC4=CC(=O)CC[C@]4(C)[C@H]3CC[C@]12C is higher in “activity, negative = inhibition” value: -0.95% for the first, 4.39% for the second.

Compared with CCCC(=O)OC(C(Cl)(Cl)Cl)P(=O)(OC)OC (stereo not given), COC([CH2][Hg])CNC(=O)c1ccccc1OCC(=O)O (stereo not given) is higher in “activity, negative = inhibition” value: 1.44% for the first, 2.62% for the second.

Going from N#CN to S=C=S, the “activity, negative = inhibition” value rises from -1.04% to 1.47%.

Compared with O=[N+]([O-])c1ccc(F)c([N+](=O)[O-])c1, O=C1CN(O)C(c2ccccc2)=c2cc(Cl)ccc2=N1 is lower in “activity, negative = inhibition” value: 5.09% for the first, 0.0367% for the second.

Compared with CNC(=O)Oc1ccccc1C(=O)Nc1ccccc1, CCC1(c2ccccc2)C(=O)NC(=O)N(C(=O)c2ccccc2)C1=O (stereo not given) is higher in “activity, negative = inhibition” value: -19% for the first, -5.53% for the second.

Compared with O[C@H]1[C@H]2[C@H](O)CCCN2C[C@H]1O, OC(c1ccccc1)(c1ccccc1)C1CN2CCC1CC2 (stereo not given) is lower in “activity, negative = inhibition” value: 0.21% for the first, -6.22% for the second.

First: CC(=O)O[C@H]1CC[C@H]2[C@@H]3CCC4=CC(=O)CCC4=C3C=C[C@]12C
Second: COc1ccc2c3c1O[C@H]1C(=O)CC[C@H]4[C@@H](C2)N(C)CC[C@]314
The “activity, negative = inhibition” value of the first is lower: -3.75% for the first, 1.6% for the second.

First: C[C@]12CCC(=O)C[C@@H]1CC[C@@H]1[C@@H]2CC[C@]2(C)[C@@H](O)CC[C@@H]12
Second: C=CCN1CCC23c4c5ccc(O)c4O[C@H]2C(=O)CC[C@@]3(O)C1C5 (stereo not given in full)
The “activity, negative = inhibition” value of the first is higher: 3.02% for the first, -0.389% for the second.

Going from O=C(NCNC(=O)NC1C(=O)NC(=O)N1CO)NC1C(=O)NC(=O)N1CO (stereo not given) to CCOC(=O)c1ccccc1C(=O)OCC, the “activity, negative = inhibition” value rises from -2.43% to -0.258%.

Going from CC(C)CCON=O to CC1CCC(C(C)C)C(OC(=O)c2ccccc2N)C1 (stereo not given), the “activity, negative = inhibition” value falls from 2.19% to 0.955%.

Going from O=C(NC(=O)c1c(F)cccc1F)Nc1ccc(Cl)c(Oc2ncc(C(F)(F)F)cc2Cl)c1 to CCC1C(C)=NN=C(c2ccc(OC)c(OC)c2)c2cc(OC)c(OC)cc21 (stereo not given), the “activity, negative = inhibition” value falls from 1.48% to -15.9%.

Going from ClCC1CO1 (stereo not given) to ClC1C(Cl)C(Cl)C(Cl)C(Cl)C1Cl (stereo not given), the “activity, negative = inhibition” value falls from 10.4% to 0.464%.

Compared with FC(F)OC(F)(F)C(F)Cl (stereo not given), CNC(C)C(O)c1ccc(O)cc1 (stereo not given) is lower in “activity, negative = inhibition” value: 1.7% for the first, -0.0442% for the second.

Compared with Clc1ccc(C2(Cn3cncn3)OCCO2)c(Cl)c1, c1ccc2cc(CC3=NCCN3)ccc2c1 is lower in “activity, negative = inhibition” value: -2.34% for the first, -7.62% for the second.

Going from N#CC1(N2CCCCC2)CCCCC1 to C#CC(C)(O)CC (stereo not given), the “activity, negative = inhibition” value rises from 1.31% to 9.61%.

Going from CCCCNCC(O)c1ccc(O)cc1 (stereo not given) to CC(N)Cc1ccc(O)cc1 (stereo not given), the “activity, negative = inhibition” value falls from -0.815% to -1.04%.

First: COc1ccc(OC)c(C(O)C(C)N)c1 (stereo not given)
Second: CC(Cc1ccccc1)NC=O (stereo not given)
The “activity, negative = inhibition” value of the first is lower: -0.998% for the first, 0.489% for the second.

Compared with O=CC=O, CCCCCCCCOC(=O)c1ccccc1C(=O)OCCCCCCCC is lower in “activity, negative = inhibition” value: 1.45% for the first, -4.34% for the second.

For [Cl-].[Cl-].[Hg+2], the “activity, negative = inhibition” value was -18.3%.

C/C(=C\c1csc(C)n1)[C@@H]1C[C@@H]2O[C@]2(C)CCC[C@H](C)[C@H](O)[C@@H](C)C(=O)C(C)(C)[C@@H](O)CC(=O)O1 was tested, and the Potency was 0.0024 µM (active).
In the case of CC(C)Nc1ccc(Nc2ccccc2)cc1, the Potency is reported as 8.49 µM (active).

O=S(=O)(O)c1cc(O)ccc1O was tested, and the “activity, negative = inhibition” value was -2.41% [at 12.8 µM].
